Hits are enriched below; roughly 4.3% of the tested compounds scored in any of these assays.
NALP1 inh: inhibitors of NALP1 inflammasome in yeast. S. cerevisiae NALP1/ASC/caspase-1 growth, X-gal OD620, 72 h. inhibition, % at 10 µM. 0.61% of 280,000 active; in the data active means inhibition mostly above about 24%, no sharp cut-off; inactive means mostly below about 32%
NR3A LBD binder: modulators (binders) of human NR3A ligand-binding domain | NR3A LBD differential scanning fluorimetry, Tm shift; 0% = protein alone, 100% = glycine-bound protein | Tm shift relative to glycine control, % at 25 µM | 2.5% of 340,000 active;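 active means melting temperature shift of at least 10% of the positive control shift, at one fixed dose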
UBC13 polyUb: blocks human UBC13 polyubiquitin chain formation | P61088 | TR-FRET | inhibition, % at 20 µM | 0.47% of 330,000 active; in the data active means inhibition above about 45%, passing the limit was not always enough; inconclusive means no clear call, values can overlap the other calls
Target sequence (P61088 whole entry, looked up): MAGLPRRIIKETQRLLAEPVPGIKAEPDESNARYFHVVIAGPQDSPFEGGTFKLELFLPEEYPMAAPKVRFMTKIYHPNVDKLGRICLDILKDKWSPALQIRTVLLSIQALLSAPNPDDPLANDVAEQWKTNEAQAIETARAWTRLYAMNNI
dFosB act: activators of mouse delta FosB homodimer; P13346; purified delta FosB, TAMRA-CDK5 oligo fluorescence polarization; percent of positive-control signal above neutral wells; activation, % at 25 µM; 0.99% of 340,000 active; AID 493131;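 active means mean activation above about 17%, with every replicate also reaching it, limit read from the data, passing the limit was not always enough; inconclusive means only one of the two conditions met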
Target sequence (P13346 whole entry, looked up): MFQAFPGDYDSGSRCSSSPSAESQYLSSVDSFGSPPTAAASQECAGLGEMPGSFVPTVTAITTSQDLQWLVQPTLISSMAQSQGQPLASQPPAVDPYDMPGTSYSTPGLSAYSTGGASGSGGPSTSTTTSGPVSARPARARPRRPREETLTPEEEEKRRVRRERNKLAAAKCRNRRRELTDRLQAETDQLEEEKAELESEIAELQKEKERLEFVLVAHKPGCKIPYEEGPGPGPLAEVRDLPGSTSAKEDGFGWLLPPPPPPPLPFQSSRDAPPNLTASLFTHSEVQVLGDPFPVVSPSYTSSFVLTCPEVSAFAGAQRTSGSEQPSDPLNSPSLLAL
Yeast superoxide: caloric restriction mimetics inhibiting age-related superoxide in yeast; S. cerevisiae aged cells, superoxide DHE fluorescence; active compounds read low; superoxide response (% of plate mean), % at 10 µM; 0.18% of 330,000 active; AID 2690;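 active means superoxide response under a set limit, about three screen SD below normal, cut at about 65% in these data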;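 further: yeast aged for seven days with compound at 30 °C before DHE staining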
Numbers stand for hits; i = inactive; ? = inconclusive; nt = no result given.

SMILES	NALP1 inh	NR3A LBD binder	UBC13 polyUb	dFosB act	Yeast superoxide
Cc1c(N(C)C(=O)C23CC4CC(CC(C4)C2)C3)c(=O)n(-c2ccccc2)n1C	i	11.0	i	i	i
O=C(O)C[C@H]1c2cc(C(F)(F)F)ccc2S(=O)(=O)N1C1CCN(Cc2ccccc2)CC1	nt	i	i	i	i
CCOC(=O)Nc1ccc2nc(N3CCCCCC3)sc2c1	i	21	i	i	i
COc1cc(SSc2cc(OC)cc([N+](=O)[O-])c2N)c(N)c([N+](=O)[O-])c1	i	37	i	i	i
COc1ccc(-n2cccc2C=O)cc1	i	i	i	i	i
OCC(O)C(O)C(O)C(O)c1nc2ccccc2[nH]1 (stereo not given)	25	i	i	i	i
O=C(NCCCN1CCCC1=O)c1cc(-c2ccc(F)cc2)nc2ccccc12	nt	i	i	i	i
CCN1CCN(C(=O)c2ccc(C)c(S(=O)(=O)Nc3cccc(C)c3)c2)CC1	i	i	i	i	i
CCn1cc(CCCC(=O)NCc2cccc(OC)c2)c2ccccc21	i	i	i	i	i
CNC(=S)N(Cc1ccc2c(c1)OCO2)C1CC(=O)N(c2ccc(F)cc2)C1=O (stereo not given)	nt	22	i	i	i
Cc1ccc([N+](=O)[O-])cc1S(=O)(=O)Nc1cccc(-c2ccc(N3CCCC3)nn2)c1	nt	12	i	i	i
CCC(=O)NNc1ncnc2c1cnn2-c1ccccc1	i	i	i	i	i
O=C(Nc1ccc2oc(=O)ccc2c1)c1ccc(-c2ccccc2[N+](=O)[O-])o1	i	30.4	i	i	i
Cc1cccc(CSc2nc3c(c(-c4cccs4)c2C#N)CN(C)CC3)c1	i	i	i	i	i
Cn1cc(C2N3CC4(C)CN2CC(C)(C3)C4=O)c2ccccc21 (stereo not given)	i	i	i	i	i
CC(NC(=O)c1ccccc1Br)c1nnc(SCC(=O)NC2=NCCS2)n1C (stereo not given)	i	i	i	i	i
Cc1csc(SCC(=O)N(C)C2CCS(=O)(=O)C2)n1 (stereo not given)	nt	i	i	i	nt
CCOC(=O)c1c(N)sc(C(=O)Nc2ccccc2)c1C	i	27.3	i	i	i
CCOC(=O)c1[nH]c(C)c(C(=O)OCC(=O)N2CCc3ccccc32)c1C	i	i	i	i	i
N#Cc1ccc(-c2nc3cc(Cl)ccc3c(=O)n2O)cc1	41.5	i	i	i	i
CCOC(=O)c1sc(-c2ccc(C(F)(F)F)cc2)nc1O	32	i	i	i	i
CC(Sc1nnnn1-c1ccc(O)cc1)C(=O)NC1CCCCC1C (stereo not given)	i	i	i	i	i
COc1ccc(CC(C)NCC(O)c2ccc(O)c(NC=O)c2)cc1 (stereo not given)	nt	i	nt	i	nt
Cc1ccc(Cn2cc(/C=N/NC(=O)Cc3nnc(NC(=O)c4ccc(C)cc4)s3)c3ccccc32)cc1	i	12.6	i	?	i
CCCn1nc(C(=O)N2CCN(S(=O)(=O)c3ccc(C)c(C)c3)CC2)c2ccccc2c1=O	nt	i	i	i	i
SMILES	NALP1 inh	NR3A LBD binder	UBC13 polyUb	dFosB act	Yeast superoxide
N#CC1=C(N)NC(SCC(=O)c2ccc(Br)cc2)=C(C#N)C12CCCCC2	i	17	i	i	i
CC(C)C[C@@H](CN1CCC[C@@H]1CN1C(=O)C(=O)NC[C@@H]1Cc1ccccc1)N1C[C@H](Cc2ccc(O)cc2)N(CC2CCCCC2)C(=O)C1=O	nt	i	nt	i	nt
Cc1onc(-c2ccccc2)c1C(=O)OCC(=O)N(C)c1c(N)n(Cc2ccccc2)c(=O)[nH]c1=O	nt	i	i	i	i
COc1cccc(Nc2ncnc3c2cnn3-c2cccc(C)c2)c1	i	13	i	i	i
COc1ccc(N(C(=O)c2snc(C(N)=O)c2N)C(C(=O)NCc2ccccc2)c2ccc(O)cc2)cc1 (stereo not given)	i	i	i	i	nt
CC(=O)Nc1cccc(/C(C)=N/NC(=O)c2ccc(NS(=O)(=O)c3cccs3)cc2)c1	i	i	i	i	i
COc1ccc(/C=N/n2cnc3c(sc(=S)n3-c3ccccc3)c2=O)cc1	i	16	i	i	i
N#Cc1cccc(NC(=O)COC(=O)c2cc(S(=O)(=O)Nc3ccccc3Cl)ccc2O)c1	nt	18	i	i	i
CSc1cccc(NC(N)=O)c1	i	i	i	nt	i
O=C1c2ccccc2C(=O)N1CCCn1c2ccc(Cl)cc2c2nc3ccccc3nc21	nt	i	nt	i	nt
O=C(CCc1nc(-c2ccccc2)c(-c2ccccc2)o1)OCc1ccc(Cl)cc1	36.8	i	i	i	i
O=C(Nc1ccc2nc(-c3ccc(Br)o3)[nH]c2c1)c1cccs1	i	21	i	i	i
COc1ccc(-c2nnc(SCC(=O)/C(C#N)=C(\C)N)o2)cc1	i	13	i	i	i
NC(N)=Nc1ccc(N=C(N)N)cc1	40.1	i	nt	i	i
Cc1cccc(CSc2nc(N)c(C#N)c(-c3cccs3)c2C#N)c1	i	13	i	i	i
CCOC(=O)c1cnc(SC)nc1Sc1ccccc1Cl	i	20	i	i	i
CC(C)=CCC12Oc3cc(O)ccc3C1(O)Oc1cc3c(c(O)c1C2=O)C=CC(C)(C)O3 (stereo not given)	nt	12	i	nt	i
Cc1onc(-c2ccccc2)c1C(=O)OCC(=O)Nc1ccc(Cl)cc1	nt	i	i	i	i
CC1(C)COC(/C=C/c2ccc([N+](=O)[O-])cc2)=N1	89	i	nt	i	i
O=C(c1ccco1)N1N=C(c2cccs2)CC1c1ccccc1O (stereo not given)	i	i	i	27	i
COc1ccc(OC)c(S(=O)(=O)Nc2ccc(-c3ccc4nnc(C)n4n3)cc2)c1	nt	i	i	i	i
Cc1ccc(S(=O)(=O)Nc2ccc(N3CCOCC3)cc2)cc1C	i	i	i	i	i
CCOC(=O)c1nn(-c2ccc(Cl)cc2)c2nnc(Cc3ccc(C)cc3)c(=O)n12	i	13	i	i	i
COc1cc(C(=O)OCC(=O)NCc2ccc(F)cc2)ccc1OCC(C)C	i	i	i	i	i
CNC(=S)N(Cc1ccc(OC)cc1)C1CC(=O)N(c2ccc(Cl)cc2)C1=O (stereo not given)	i	32	i	i	i
SMILES	NALP1 inh	NR3A LBD binder	UBC13 polyUb	dFosB act	Yeast superoxide
N#Cc1ccc(C(=O)N2CCC3CC2c2cc(-c4ccc(F)cc4)ccc23)cc1 (stereo not given)	nt	i	nt	i	nt
Cc1noc(/C=C/c2ccccn2)c1[N+](=O)[O-]	41	i	i	i	i
Nc1ccc(Sc2ccccc2)nc1	nt	i	i	i	i
O=c1c(-c2ccccc2)c(O)c2ccccc2n1-c1ccccc1	i	i	i	i	i
COc1c(Cl)cnn(-c2ccc(Cl)c(Cl)c2)c1=O	37	i	i	i	i
O=C(Cn1c(NCCO)nc2ccccc21)Nc1ccc2c(c1)OCCCO2	nt	i	i	i	nt
NS(=O)(=O)c1ccc(NC(=O)COC(=O)c2cn(-c3ccccc3)nc2-c2ccccc2)cc1	nt	21.7	i	i	i
COc1ccc(S(=O)(=O)Nc2cccc3c2O[C@H](CN(C)C(=O)Nc2c(C)noc2C)[C@@H](C)CN([C@H](C)CO)C3=O)cc1	nt	i	i	i	i
